ChEMBL document CHEMBL3988442, “University of Dundee, Small-Polar-MMV Screening Library” (2021)
Hit rate of the full screen: of about 48,000 compounds, about 13,000 (27%) showed an effect of 50% or more. The list shows a part of the results.

tested on: Wolbachia pipientis; test: Anti-Wolbachia Cell-Based Screen; assay type: functional; design: scale not given: in the data most compounds retested in dose-response had high values; settings: 5 µM

Compound	Percent Effect [%]
COCC(=O)N1CCC2(COCc3c(C)nc(N(C)C)nc32)C1 (stereo not drawn)	100.6
O=C(NC[C@]1(O)CN(Cc2ncccc2F)C[C@H]1O)c1cc[nH]n1	112.1
O=C(NCc1ccccc1OCC1CC1)C1CCOC1 (stereo not drawn)	-26.71
CCn1ccnc1C1CCCN(c2nccc3ccccc23)C1 (stereo not drawn)	-22.2
CN(CC(=O)NCCC#N)C(c1ccccc1)c1ccccc1	-3.756
CCC(CC)CN1CCC2(CCC(=O)N2OCc2ccccc2F)CC1	5.285
CCS(=O)(=O)c1ccc2c(c1)OCCO2	-1.362
Fc1cccc(N2C[C@H]3CCN(c4cccnc4)C[C@H]3C2)c1.O=C(O)C(F)(F)F	6.711
O=C(O)c1cc(-c2ccn(CC3CC3)n2)n2ccccc12	0.5352
COCC1c2c(cnn2C)CCN1Cc1ccoc1 (stereo not drawn)	-6.273
CCCC(=O)N(CCCN1CCOCC1)c1nc2c(Cl)cccc2s1.Cl	31
CCC(=O)N1CCC2(CC1)CC(NC(=O)N(C)C)c1cc(C)ccc12 (stereo not drawn)	98.52
CNC(=O)CCCNCc1c(C)nn(C)c1N(C)C	-1.91
CC(=O)NCCC1CCCCN1S(=O)(=O)c1ccc2ccccc2c1 (stereo not drawn)	104.3
COc1cc2c(nn1)CCN(Cc1nnc(Cc3ccccc3)o1)C2	16.22
CC1CCN(C(=O)c2cn(-c3cc(N4CCOCC4)ncn3)cn2)CC1	4.259
Cc1cc(C)c(CNC(=O)N2CCCC2c2cccc(F)c2)c(=O)[nH]1 (stereo not drawn)	115.9
Cc1cc(CN(C)CCC(O)c2ccccc2)no1 (stereo not drawn)	107.6
O=C(Nc1ccccc1)C1CN(Cc2ccco2)CC12CCOCC2.O=C(O)C(F)(F)F (stereo not drawn)	-4.746
Cc1ccc(CNC2CCN(CCc3ccncc3)CC2)s1	-7.206
CN(Cc1cc(C2CC2)[nH]n1)C(=O)C(c1cccnc1)N1CCCC1 (stereo not drawn)	5.078
CCc1nc(CCNc2ncccn2)sc1C	-26.63
O=C1CCNc2ccccc2CN1Cc1ccco1	99.7

Compound	Percent Effect [%]
CCN1CC2(CC1=O)CN(Cc1cnn(C)c1)CCN(C(=O)C(C)C)C2.O=C(O)C(F)(F)F (stereo not drawn)	-2.77
Cc1ccoc1C(=O)NCCOc1ncc(Cl)cc1Cl	-11.16
CC(C)c1nc2n(n1)CC(NCc1nc(-c3ccsc3)no1)CC2 (stereo not drawn)	-1.114
CCc1nnc(CN2CCN(C(=O)c3cc4ccccc4[nH]3)CC2)o1	0.1099
CN(C)C(=O)N1C[C@@H]2CC[C@H](C1)N(Cc1nnc(-c3ccco3)o1)C2	70.33
CC(O)CN1CC2(CCC1=O)CCN(C(=O)c1cnn(C)c1)CC2 (stereo not drawn)	-4.211
CN(CCO)C[C@@H]1CN(Cc2ccccc2C#N)C[C@@H]1CO	5.341
Cc1cc(NC(=O)C(C)Nc2cccc(COCc3ccco3)c2)on1 (stereo not drawn)	82.63
O=S(=O)(c1ccc2c(c1)CCC2)N1CCCC(Cn2cncn2)C1 (stereo not drawn)	1.903
CCc1cnc(N)nc1NCCCn1nc(C)nc1C	4.841
COc1ccc2cc(C(=O)N3CC[C@H](CO)[C@H](O)C3)n(C)c2c1	-6.471
CCN(CC)C1CCN(C(=O)c2cc(-n3cccn3)ccc2Cl)CC1	93.46
c1cc(-c2cnccn2)cc(-c2ccn(CCN3CCCC3)n2)c1	1.985
CCCS(=O)(=O)N1CCc2onc(CNc3ncccn3)c2C1	6.344
O=S(=O)(C1CC1)N1CCn2c(Cn3cccn3)cnc2C1	7.108
Cc1n[nH]c(C)c1CNC(=O)N(Cc1ccccc1)CC(C)(C)O	-20.3
O=C(O)c1ccn(-c2ccccc2NS(=O)(=O)c2ccccc2)n1	2.8
Cc1nc(N(C)C)nc(-c2cccc(-c3ccn(CCCF)n3)c2)c1C	99.28
CCCc1cncnc1N1CCC(NCc2ccc(O)cc2)CC1	-4.089
CC(C)Nc1nc(N2CCCC2)nc2c1CN(S(C)(=O)=O)CC2	105.6
Cc1cnn(C2CN(CC(O)Cn3cccn3)C2)c1 (stereo not drawn)	-31.52
Cc1cccc(S(=O)(=O)NCC(C)N2CCN(C)CC2)c1Cl (stereo not drawn)	-7.911
COc1ccc2c(c1)C(C(=O)N(C)CCn1ccnc1C)CC(=O)N2 (stereo not drawn)	-6.574

Compound	Percent Effect [%]
COC(=O)C(NC(=O)c1ccco1)c1cc(F)ccc1F (stereo not drawn)	-3.431
Cc1nccn1-c1ccc(CNS(=O)(=O)N2CCCC(C)C2)cn1 (stereo not drawn)	-3.486
Cc1cnn(CCCNC(=O)NC(C)C(=O)Nc2ccccc2)c1 (stereo not drawn)	105.3
CC(C)c1nc2c(n1C)CCN(CC(=O)Nc1ccnn1C(C)C)C2	120.4
CCN1CC2(CC1=O)CN(Cc1ccco1)CCN(C(=O)N(C)C)C2.O=C(O)C(F)(F)F (stereo not drawn)	1.855
Cc1nn(C)c(N(C)C)c1CNCc1ccc(OCC(N)=O)cc1.Cl	3.035
CCCC(C(=O)NC1CCN(S(C)(=O)=O)CC1)c1ccccc1 (stereo not drawn)	-7.418
CNC(=O)[C@H]1C[C@@H]2CN(C(=O)c3ccsc3)C[C@@H]2N1S(C)(=O)=O	104.8
CC(C)[C@H](NS(C)(=O)=O)C(=O)NCc1cc(-c2ccccc2)nn1C	107.7
Cc1cnn(CC2CN(CC(=O)Nc3sccc3C#N)CCO2)c1 (stereo not drawn)	-6.28
Cc1noc(C2CCCN(C(=O)c3ccc(Br)cc3F)C2)n1 (stereo not drawn)	4.795
CNc1cc(N2CCCC2CNCc2c[nH]nc2C(C)(C)C)ncn1 (stereo not drawn)	0.4855
CC(C)(C)C(=O)N1C[C@@H](F)[C@@H](OCc2nc3ncccc3[nH]2)C1	-11.47
CC(C)C1CN(Cc2nccn2C)CCC(=O)N1CC1CC1 (stereo not drawn)	-0.2084
Cc1ccccc1OCC(O)CN1CCC(Cn2cccn2)CC1 (stereo not drawn)	111.1
Cc1cccc(CN2C(=O)CCC23CCN(C(=O)NC(C)C)CC3)n1.O=C(O)C(F)(F)F	107.8
Cc1c(CNS(=O)(=O)c2cccc(COC(C)C)c2)cnn1C	-15.21
Cc1ccc(NC2CCN(C(=O)COCC(F)(F)F)CC2)nn1	-5.027
CS(=O)(=O)N1CCOCC2(CN(Cc3ccsc3)CCO2)C1.O=C(O)C(F)(F)F (stereo not drawn)	-5.064
CCN(C(=O)c1nc2c(s1)CCCN2S(C)(=O)=O)C(C)C	111.8
CCc1nc(CNCC2CCCN2c2cc(NC)ncn2)cs1 (stereo not drawn)	9.196
COCc1nccc(C2CCCN(Cc3ccc(C#N)cc3)C2)n1 (stereo not drawn)	-15.32
